High-throughput results (PubChem BioAssay)
beta cell repl – inducers of MIN6 beta-cell proliferation, primary screen, ATP luminescence, uHTS; MIN6 cells proliferation, ATPlite luminescence, 48 h; cells starved in 0.2% serum; 100% = growth in 10% serum; proliferation, % at 10 µM; hit rate 0.29% among 330,000;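 active means compounds whose signal lies at least 3.5 SD above the mean of all wells on their plate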
GASC-1 inh – inhibitors of GASC-1 histone demethylase, primary screen, biochemical, fluorescence, DELFIA europium. Lysine-specific demethylase 4C (Homo sapiens), Q9H3R0. inhibition, % at 2.35 µM. hit rate 0.069% among 330,000. GST-JMJD2C(1-420) H3K9me3 demethylation;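 active means more than half of a compound's replicate wells show inhibition beyond 50%, single wells judged on their own value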;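 further: signal counts dimethyl H3K9 product captured on neutravidin plate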
Target sequence (Q9H3R0 1-420 limits assumed): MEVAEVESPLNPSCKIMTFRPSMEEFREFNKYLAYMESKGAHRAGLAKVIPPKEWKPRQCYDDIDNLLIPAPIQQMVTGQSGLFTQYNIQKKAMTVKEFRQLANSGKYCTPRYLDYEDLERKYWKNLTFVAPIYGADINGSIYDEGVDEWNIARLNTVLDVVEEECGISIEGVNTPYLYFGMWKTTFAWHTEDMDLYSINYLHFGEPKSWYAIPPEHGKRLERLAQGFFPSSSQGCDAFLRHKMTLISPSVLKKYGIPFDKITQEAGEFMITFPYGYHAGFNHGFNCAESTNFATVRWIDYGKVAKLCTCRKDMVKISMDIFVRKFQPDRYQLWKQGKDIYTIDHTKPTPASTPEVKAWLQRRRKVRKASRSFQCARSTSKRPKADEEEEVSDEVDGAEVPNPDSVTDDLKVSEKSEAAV
SMARCA2 activ – SMARCA2 (BRM) function activators, primary screen, cell-based, luminescence, high throughput; MG213 cells, MMTV-luciferase reporter, dexamethasone, overnight; activation, % at 9.1 µM; hit rate 1% among 370,000; in the data active means activation above about 7.8%
ALR inh – inhibitors of human ALR sulfhydryl oxidase, primary screen, biochemical, H2O2 detection, HRP-luminol luminescence, single point; purified ALR, DTT oxidation; inhibition, % (test concentration not listed); hit rate 3.8% among 290,000; AID 485317, 2010;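 active means mean replicate inhibition above about 79%, with every replicate also reaching it, limit read from the data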
Exocytosis inh – LAMP-1 surface exposure blockers, TALL-104 cells – cell-based, flow cytometry, MLPCN library, primary screen; TALL-104 LAMP-1 surface exposure; cells stimulated with thapsigargin and PMA; inhibition, % at 10 µM; hit rate 0.66% among 360,000; AID 651702, 2012;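 active means inhibition above about 55%, limit read from the data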
M18AAP inhibitor – PfM18AAP inhibitors, malaria aminopeptidase, primary screen, biochemical, QFRET, recombinant enzyme. M18 aspartyl aminopeptidase (Plasmodium falciparum 3D7). H-Glu-NHMec fluorogenic cleavage. inhibition, % at 7.35 µM. hit rate 1.2% among 290,000;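 active means inhibition above the campaign mean inhibition over all tested compounds plus 3 SD, cut at about 28% in these data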
Each line names hits and unclear results; the compound was inactive in the other large screens. Rows were chosen to be rich in hits. Some 5.4% of all compounds tested hit in one or more screens of this group.

O=C(NC1CCc2ccccc21)c1cc(COc2cncc(Cl)c2)on1 (configuration not stated)	GASC-1 inh 60
O=C(COc1ccc(Cl)cc1Cl)NNC(=S)NCc1ccco1	ALR inh 83.2
CCOC(=O)CSc1nc(N2CCOCC2)c2c(c1C#N)CC(C)(C)OC2	none
CCc1ccc(NC(=O)NNC(=O)c2ccc3ccccc3c2O)cc1	M18AAP inhibitor 28.5
CC(C)C[C@H]1COc2cc(NCCCN3CCOCC3)ccc2S(=O)(=O)N1	none (no result: beta cell repl, GASC-1 inh, ALR inh, Exocytosis inh, M18AAP inhibitor)
COc1ccc(-c2nnc3sc(-c4ccco4)nn23)cc1OC	ALR inh 99.4
O=C(OCC(=O)N1CCOCC1)c1cc2ccccc2oc1=O	none (no result: M18AAP inhibitor)
CSCCCNC(=O)c1cn(C(C)c2ccccc2)nn1 (configuration not stated)	none (no result: beta cell repl, GASC-1 inh, ALR inh, Exocytosis inh, M18AAP inhibitor)
N#CCC(=O)N/N=C/c1ccc(OCc2ccccc2)cc1	M18AAP inhibitor 30
CSc1ccc(NC(=O)CSc2nc3[nH]c(=O)cc(O)c3s2)cc1	ALR inh 99 (no result: M18AAP inhibitor)
O=C1N=NC(=O)N1c1ccccc1	ALR inh 87
O=C(NC12CC3CC(CC(C3)C1)C2)c1ccc(=O)oc1	none (no result: ALR inh)
Cc1cccc(N(C(=O)c2snc(C(N)=O)c2N)C(C(=O)NCC2CCCO2)c2ccc(N(C)C)cc2)c1C (configuration not stated)	Exocytosis inh 66
CC(=O)CC[C@H]1CC[C@]2(CCCN(S(C)(=O)=O)C2)O1	none (no result: beta cell repl, GASC-1 inh, ALR inh, Exocytosis inh, M18AAP inhibitor)
COCCn1cnnc1SCC(=O)Nc1ccc(N2CCCCC2)cc1	ALR inh 95.4 (no result: M18AAP inhibitor)
Cc1cc(N2CCN(C(=O)OC(C)(C)C)C[C@@H]2C)ccc1N1CCS(=O)(=O)CC1	none (no result: beta cell repl, GASC-1 inh, ALR inh, Exocytosis inh, M18AAP inhibitor)
Cc1occc1C(=O)N/N=C/C=C/c1ccccc1[N+](=O)[O-]	none
CCn1c2ccccc2c2cc(NC(=O)C(=O)N3CCOCC3)ccc21	ALR inh 91
O=C(CN1CCOCC1)N/N=C/C=C/c1ccccc1	beta cell repl 8.9
CCCCC1(C)OC(=O)C(=Cc2ccc(-c3ccc(Cl)c(C(=O)O)c3)o2)C(=O)O1 (configuration not stated)	ALR inh 98
CC1CCN(c2nc3ccc(C(=O)O)cc3s2)CC1	none
COc1ccc(Nc2cc(C)nc(NCc3ccccc3)n2)cc1	ALR inh 75
Cc1c(C(C)c2ccccc2O)c2ccccc2n1C (configuration not stated)	none (no result: beta cell repl, GASC-1 inh, ALR inh, Exocytosis inh, M18AAP inhibitor)
C[C@@H]1CN([C@H](C)CO)C(=O)c2cc(NC(=O)Nc3ccc(F)cc3)ccc2O[C@@H](C)CCCCO[C@@H]1CN(C)C(=O)CCCN(C)C	none (no result: beta cell repl, GASC-1 inh, ALR inh, Exocytosis inh, M18AAP inhibitor)
Clc1ccc2nc(N3CCCCC3)sc2c1	none
COc1cccc(NC(=O)CN2CCSc3ccccc32)c1	ALR inh 99.6
CC(=O)C1=C(C)NC(=S)NC1c1ccc(F)cc1 (configuration not stated)	none (no result: beta cell repl, GASC-1 inh, ALR inh, Exocytosis inh, M18AAP inhibitor)
COCCn1c(SCC(=O)Nc2ccc(C(C)=O)cc2)nc2c([nH]c3ccccc32)c1=O	ALR inh 98
CCCN1CC(=O)N2[C@H](C[C@@]3(n4ccc5ccccc54)c4ccccc4N(S(=O)(=O)c4ccccc4)[C@@H]23)C1=O	none (no result: beta cell repl, GASC-1 inh, ALR inh, Exocytosis inh, M18AAP inhibitor)
CCOC(=O)C(Sc1nn(C)c(=S)s1)C(C)=O (configuration not stated)	ALR inh 93.8
N#C/C(=C\c1ccc(OCc2ccccc2)cc1)C(=O)Nc1nc2c(s1)CCN(Cc1ccccc1)C2	none
CC(=O)N1C[C@@H](c2c[nH]c3ccccc23)C=C[C@H]1C(=O)NS(=O)(=O)c1ccc(C)cc1	none (no result: beta cell repl, GASC-1 inh, ALR inh, Exocytosis inh, M18AAP inhibitor)
CCOc1ccc(/C=N/n2c(C)nnc2C)cc1OC	none
COc1ccc(Nc2nc(C)cc(C)c2C#N)cc1	none
Cc1nc2cccc(C(=O)Oc3ccc([N+](=O)[O-])cc3)c2o1	ALR inh 97.1
